Each structure is given as a SMILES string. Among all 69,000 compounds or so, about 8,600 (12%) showed an effect of 50% or more. The sample as a whole holds a higher share of strong results than the screen did.

The assay concerns Plasmodium berghei. Put plainly: Screen against P. berghei liver stage (PbLuc), transformed with Luciferase, at 10uM. Format: functional, HepG2. Particulars: tested at 10 uM.
Consider `O=C(NCC1CC1)[C@H]1C[C@H]2CN(S(=O)(=O)Cc3ccccc3)C[C@@H]1O2`, for which the INHIBITION turned out to be 43.2%.

On to `CC(NCC(=O)N(C)C1CC1)c1ccc(S(C)(=O)=O)c(F)c1` (stereo not drawn), for which the INHIBITION was determined as 34.7%.

As for `Cc1ccccc1CCC1CCCN(C(=O)Cc2cc(=O)[nH]c(N)n2)C1` (stereo not drawn), the INHIBITION is -33%.

With `Cc1ccccc1OC(C(=O)N1CCC2(CC1)CN(C)C(=O)O2)C(C)C` (stereo not drawn), the INHIBITION was 41.5%.

In the case of `Cc1nc(Cc2ccc(F)cc2)cc(C2COCCN2)n1` (stereo not drawn), the INHIBITION was 35.305%.

Take `Cc1ccc(C(=O)Nc2c(C(=O)N(C)C)nn(C)c2C)cc1C`: the INHIBITION is 35%.

Turning to `Cc1nncn1CCNC(=O)C(C)(C)c1cccc(Cl)c1`, the INHIBITION amounted to 24.3%.

`CC(C)NC(=O)CCN1CCCC1c1cccc2c1OCCO2` (stereo not drawn): the INHIBITION was 35.4%.

For `CCCNC(=O)COc1ccc(-c2ccccc2)nc1`, the INHIBITION is listed as -91.3%.

For the compound `N#CCCCN1CCCC1Cc1ccccc1` (stereo not drawn), the INHIBITION was 53.6%.

With `Nc1nc2c(c3c1C(=O)NC3=O)CCC2`, the INHIBITION is listed as 41.9%.

As for `CCOc1cc2c(cc1CNC(Cc1cccs1)c1nccs1)OCO2` (stereo not drawn), the INHIBITION is on record as 52%.

As to `CN(C)CCN1CCCC12CCN(C(=O)c1cccnc1)CC2`, the INHIBITION is listed as 11.6%.

`O=C(c1ccco1)N1CC[C@@H]2O[C@@H](COCC3CCOCC3)CC[C@@H]21`: the INHIBITION is given as 68.9%.

Regarding `COC(=O)c1cc(OC)ccc1NCC(=O)NCC(=O)N1CCCC1`, the INHIBITION stood at 2.03%.

Consider `c1ccc(CN2CCOCC3(CCN(C4CCOCC4)C3)C2)cc1` (stereo not drawn), for which the INHIBITION is reported as 50%.

Turning to `CCCn1nc2c(cc1=O)CN(c1ncnc3ccsc13)CC2`, the INHIBITION was 91.9%.

For `CC(=O)Nc1nc(C(=O)N2CCCC2c2noc(C(C)C)n2)cs1` (stereo not drawn), the INHIBITION is listed as 40.9%.

In the case of `CN(C1CCN(c2ccccn2)CC1)S(=O)(=O)c1ccccc1F`, the INHIBITION is 21.5%.

With `c1cc(NCc2ccncc2)nc(C2CCCN2)c1` (stereo not drawn), the INHIBITION came to 14%.

`COCCN(C)C(=O)Nc1cc2c(cc1SC)OCCO2`: the INHIBITION is recorded as -34%.

Take `Cc1ccc(OCCNC(=O)C(C)n2cncn2)cc1` (stereo not drawn): the INHIBITION worked out at 8.47%.

Take `Nc1cc(N2CCC(c3cc(Cc4ccccc4)n[nH]3)CC2)ccn1`: the INHIBITION turned out to be 75.4%.

Regarding `Cc1cc(Cl)ccc1NCC(=O)Nc1cc(C(C)(C)C)no1`, the INHIBITION is on record as 24.7%.

Turning to `Cc1cccc(NC2CCN(C(=O)Nc3cn[nH]c3)CC2)n1`, the INHIBITION is 28.8%.

As for `Cc1nn(C)c(C)c1CCC(=O)N(C)Cc1ccc2nsnc2c1`, the INHIBITION came to -18.3%.

With `Cc1cnn(CC2CCCN2CC(=O)Nc2cc(C)nn2C)c1` (stereo not drawn), the INHIBITION is 38.6%.

Take `CC(CCN(C)C)NC(=O)c1cccc(C(F)(F)F)c1F` (stereo not drawn): the INHIBITION is 66.5%.

`COc1ccc(CSc2nnc(N)n2C2CC2)cc1Cl`: the INHIBITION is 46.3%.

For `CSCC(=O)Nc1cccc(Oc2ccccn2)c1`, the INHIBITION worked out at -9.93%.

Take `CC(C(=O)N(C)C)N1CCc2onc(-c3cccc(F)c3)c2C1` (stereo not drawn): the INHIBITION is listed as 40.9%.

`CCCn1nc(C)c2c(C(F)F)cc(=O)n(CC(=O)O)c21`: the INHIBITION was found to be -7.59%.

`Cc1cncc(C2CCCN(C(=O)c3cn(C)nc3C)C2)n1` (stereo not drawn): the INHIBITION turned out to be 36.7%.

Turning to `Cc1nn(C)c(C)c1-c1ccc(=O)n(C(C)C(=O)NC(C)(C)C)n1` (stereo not drawn), the INHIBITION was 4.02%.

Take `O=C(C1CCCCC1)N1CCC2(CC1)CNCc1ccccc12`: the INHIBITION came to 61.5%.

Consider `CN(Cc1cn2c(n1)CN(c1ncc(F)cn1)CC2)Cc1ccco1`, for which the INHIBITION is given as 22.7%.

As to `CC(CNC(=O)c1cnccn1)Oc1cccc(Br)c1` (stereo not drawn), the INHIBITION turned out to be 10%.

For `Cc1ncsc1CCC(=O)N(C)Cc1nc2ccccc2n1C`, the INHIBITION is 14.6%.

For `COc1cccc(C(CO)NC(=O)Cc2ccc(F)c(Br)c2)c1` (stereo not drawn), the INHIBITION was 22.6%.

`CN(Cc1ccncc1)C(=O)[C@H]1CSCN1C(=O)OC(C)(C)C`: the INHIBITION is recorded as -12.1%.

As for `COc1ccc(OC2CCN(C(=O)[C@@H](N)Cc3c[nH]cn3)CC2)cc1`, the INHIBITION was determined as 23.3%.

In the case of `c1ccc(CN2CCOC3(COCCN(c4ncccn4)C3)C2)nc1` (stereo not drawn), the INHIBITION stood at 20.1%.

In the case of `Cc1cc(CN2CCC(N(C)Cc3noc(C4CC4)n3)C2)on1` (stereo not drawn), the INHIBITION stood at 19.5%.

Regarding `COc1ccc2nnc(CCCC(=O)NCCc3ccncc3)n2n1`, the INHIBITION is recorded as 32.2%.

With `CSc1ccc(C(C(=O)O)N2CCOCC2)cc1` (stereo not drawn), the INHIBITION was found to be 41.2%.

Regarding `O=C(COCC(F)(F)C(F)F)N1CCC(c2ncc[nH]2)CC1`, the INHIBITION is 40.6%.

As to `c1cncc(CNc2ccc3nc(C4CCNCC4)nn3c2)c1`, the INHIBITION is recorded as 29.4%.

As to `CC(C)c1nnc2n1CCN(Cc1ccc3c(c1)OCO3)CC2`, the INHIBITION is recorded as 54.6%.

As for `CN1CCN(C(=O)c2cc3sccc3n2Cc2ccccc2Cl)CC1`, the INHIBITION came to 11.7%.

Consider `CCn1nc(C)c(CNC(=O)NCC(C)(O)c2ccc(C)o2)c1C` (stereo not drawn), for which the INHIBITION came out at -8.5%.

As for `Cc1cc(C(=O)N2CCN(c3nc4c(F)cccc4s3)CC2)no1`, the INHIBITION turned out to be -18.5%.

As for `CCOCc1nc2c(c(NC(CC)c3cccnc3)n1)CCNCC2` (stereo not drawn), the INHIBITION came out at 53.5%.

With `O=C(c1ccc2c(c1)COC2)N1CCN(CCO)CC1`, the INHIBITION was determined as 21.5%.

With `Cn1cc(C(=O)N2CCN(c3ncccn3)CC2)ccc1=O`, the INHIBITION is reported as 28.8%.

Take `CCS(=O)(=O)N1CCc2ccc(NC(=O)NC3CCCCC3)cc21`: the INHIBITION came out at 8.41%.

Turning to `Cc1ccc(NC(=O)NCCn2cnc(C)c(C)c2=O)cc1F`, the INHIBITION was found to be -16.4%.

With `CCCC1CCN(C(=O)c2coc(COc3ccc(OC)cc3)n2)C1` (stereo not drawn), the INHIBITION was 19.5%.

For the compound `OC[C@H]1CCCN1c1nccc(-c2c[nH]nc2C2CCCCC2)n1`, the INHIBITION amounted to 54.5%.

Take `CC(C)(C)c1cnc(CN2CCN(c3ncccn3)CC2)o1`: the INHIBITION amounted to 24.3%.

Take `CCOCc1ccccc1NC(=O)NCC(c1cnn(C)c1)N(C)C` (stereo not drawn): the INHIBITION came to 2.91%.

For the compound `O=C(c1ccoc1)N1C[C@@H]2[C@@H](C1)OCC(=O)N2Cc1cccnc1`, the INHIBITION is 16.8%.

With `Cc1ncsc1C(=O)N1CC[C@@]2(O)CCN(C(=O)N3CCCC3)C[C@H]2C1`, the INHIBITION was determined as 65.7%.

In the case of `Cc1nccn1CC1CCCN1CCCc1nc(-c2cccs2)no1` (stereo not drawn), the INHIBITION was 68.4%.

With `Cc1cc(C)n(C2CN(CC(=O)NC(C3CC3)C3CC3)C2)n1`, the INHIBITION was 17.4%.

In the case of `O=C(N1CCCO1)[C@@]12CCO[C@@H]1CCN(Cc1ccccc1)C2`, the INHIBITION is reported as -10.4%.

As to `Cc1ccc(S(=O)(=O)CCC(=O)NCc2nnc3n2CCC3)cc1`, the INHIBITION turned out to be -2.34%.

On to `CCc1nc(C2CCCN(C(=O)c3ccccc3F)C2)no1` (stereo not drawn), for which the INHIBITION is 60.5%.

Turning to `Cc1cccc(-c2noc(CN3CCc4c(ncn4C4CC4)C3)n2)c1`, the INHIBITION was determined as 18.3%.

Values taken from ChEMBL document CHEMBL4513216, “Probing the Open Global Health Chemical Diversity Library for Multistage-Active Starting Points for Next-Generation Antimalarials” (ACS Infect Dis, 2020).
